Test results published in PubChem BioAssay (Tox21).
Where “and” joins values, the source holds several entries; their conditions need not be identical. Equal values may be shown once. Inconclusive results are not listed. Calls of active or inactive are those of the source. Unless noted, calls come from the whole dose curve; as a rule, active = well fitted curve in the direction sought with a large enough effect in the repeat runs; inconclusive = weak or mixed curves; inactive = no such curve, though single readings can be large; an effect the other way counts as inactive or inconclusive.

Assays:
[1] = qHTS assay to identify small molecule antagonists of the estrogen related receptor (ERR) signaling pathway - cell viability counter screen (AID 1224818)
How it was run: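 ERR cells, 2,000 per well, compound added after 6 h and incubated 17.5 h at 37 C. Viability read by CellTiter-Fluor fluorescence after a further 30 min at 37 C.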

[2] = qHTS assay to identify small molecule antagonists of the estrogen related receptor (ERR) signaling pathway (AID 1224819;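 note: luminescence from an ERR-driven luciferase reporter measured with One-Glo reagent; nearly all actives have a fitted effect of over 50% in size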)
How it was run: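 ERR reporter cell line (NTP) plated at 2,000 cells/well, settled 6 h at 37C/5% CO2, then exposed to LOPAC compounds for 18 h at 37C. One-Glo luciferase luminescence read after 30 min at room temperature.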

[3] = qHTS assay to identify small molecule agonists of the estrogen related receptor (ERR) signaling pathway (AID 1224820)
How it was run: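 Quantitative HTS of the LOPAC library used NTP ERR reporter cells treated 18 h at 37 C. Signal is luminescence after One-Glo addition and a 30 min room-temperature incubation.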

[4] = system: estrogen-related receptor alpha (ERRalpha) with PGC-1alpha coactivator, human; experiment: qHTS assay to identify small molecule antagonists of the estrogen related receptor signaling pathway with the pleiotropic PPARgamma coactivator (PGC) (AID 1224821; calls by dose curve;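 note: lower luminescence signal means antagonism of PGC/ERR signalling; nearly all actives have a fitted effect of over 50% in size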)
How it was run: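 Quantitative HTS for antagonism: PGC/ERR cells received compounds after 6 h attachment and were incubated 18 h at 37 C, with luminescence (One-Glo) as the endpoint.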

[5] = qHTS assay to identify small molecule antagonists of the estrogen related receptor signaling pathway with the pleiotropic PPARgamma coactivator (PGC) cell viability counter screen (AID 1224822)
How it was run: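 PGC/ERR cells rested 6 h, then compound-treated 17.5 h at 37 C. CellTiter-Fluor added for 30 min at 37 C, viability measured by fluorescence intensity.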

[6] = qHTS assay to identify small molecule agonists of the estrogen related receptor signaling pathway with the pleiotropic PPARgamma coactivator (PGC) (AID 1224823)
How it was run: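 Cell-based luciferase assay in the NTP-supplied PGC/ERR line, 2,000 cells/well; 18 h compound exposure at 37 C, luminescence after One-Glo.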

[7] = qHTS assay to identify small molecule antagonists of the estrogen related receptor (ERR) signaling pathway from Tox21 library - cell viability counter screen (AID 1224834); note: nearly all actives have a fitted effect of over 30% in size
How it was run: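 ERR reporter cells, 2,000 per well, rested 6 h, then exposed to compound in DMSO for 17.5 hours at 37 C. Viability read as fluorescence after 30 min with CellTiter-Fluor.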

[8] = qHTS assay to identify small molecule antagonists of the estrogen related receptor signaling pathway with the pleiotropic PPARgamma coactivator (PGC) from Tox21 10K library - cell viability counter screen (AID 1224840; active = well fitted cell-killing curve with a large enough effect in the repeat runs, not every such curve was filed as active; note: nearly all actives have a fitted effect of over 40% in size)
How it was run: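 PGC/ERR cells (2,000/well) plated 6 h, then compound-treated for 17.5 h at 37 C. Viability measured by CellTiter-Fluor fluorescence after 30 min at 37 C, multiplexed with the pathway assay.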

[9] = qHTS assay to identify small molecule antagonists of the estrogen related receptor signaling pathway with the pleiotropic PPARgamma coactivator (PGC) from Tox21 10K library (AID 1224841; call rule not given here; note: actives are mostly falling curves and most rising ones were filed inactive; nearly all actives have a fitted effect of over 50% in size)
How it was run: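 PGC/ERR cell line, 2,000 cells/well, pre-incubated 6 hours at 37 C, then exposed to compounds for 18 hours at 37 C; luciferase read with One-Glo luminescence after 30 min at room temperature.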

[10] = qHTS assay to identify small molecule agonists of the estrogen related receptor signaling pathway with the pleiotropic PPARgamma coactivator (PGC) from Tox21 10K library (AID 1224842); note: nearly all actives have a fitted effect of over 15% in size
How it was run: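 PGC/ERR reporter cell line, 2,000 cells per well, incubated 6 h at 37 C before 23 nL compound in DMSO was added. After 18 h at 37 C, One-Glo luminescence read following 30 min at room temperature.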

[11] = qHTS assay to identify small molecule antagonists of the estrogen related receptor (ERR) signaling pathway from Tox21 library (AID 1224848); note: nearly all actives have a fitted effect of over 50% in size
How it was run: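 Luminescent reporter read-out (ONE-Glo) from NTP's ERR cell line after 18 h treatment at 37 C with DMSO-dissolved Tox21 compounds; cells pre-plated 6 h beforehand at 2,000 per well.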

[12] = qHTS assay to identify small molecule agonists of the estrogen related receptor (ERR) signaling pathway from Tox21 library (AID 1224849; calls by dose curve; note: nearly all actives have a fitted effect of over 15% in size); details: ERR reporter cell line, ONE-Glo luciferase, 18 h
How it was run: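 ERR reporter cells (NTP line) pre-incubated 6 hours at 37 C, then exposed to compounds for 18 hours at 37 C. ONE-Glo luciferase luminescence was read after 30 minutes at room temperature.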

[13] = target: Acetylcholinesterase (Homo sapiens) (UniProt P22303); experiment: Acetylcholinesterase (AChE) small molecule antagonists: colormetric cell-based qHTS assay (AID 1347395; calls by dose curve; note: nearly all actives have a fitted effect of over 30% in size)
Sequence of Acetylcholinesterase (Homo sapiens) (P22303 whole entry, looked up): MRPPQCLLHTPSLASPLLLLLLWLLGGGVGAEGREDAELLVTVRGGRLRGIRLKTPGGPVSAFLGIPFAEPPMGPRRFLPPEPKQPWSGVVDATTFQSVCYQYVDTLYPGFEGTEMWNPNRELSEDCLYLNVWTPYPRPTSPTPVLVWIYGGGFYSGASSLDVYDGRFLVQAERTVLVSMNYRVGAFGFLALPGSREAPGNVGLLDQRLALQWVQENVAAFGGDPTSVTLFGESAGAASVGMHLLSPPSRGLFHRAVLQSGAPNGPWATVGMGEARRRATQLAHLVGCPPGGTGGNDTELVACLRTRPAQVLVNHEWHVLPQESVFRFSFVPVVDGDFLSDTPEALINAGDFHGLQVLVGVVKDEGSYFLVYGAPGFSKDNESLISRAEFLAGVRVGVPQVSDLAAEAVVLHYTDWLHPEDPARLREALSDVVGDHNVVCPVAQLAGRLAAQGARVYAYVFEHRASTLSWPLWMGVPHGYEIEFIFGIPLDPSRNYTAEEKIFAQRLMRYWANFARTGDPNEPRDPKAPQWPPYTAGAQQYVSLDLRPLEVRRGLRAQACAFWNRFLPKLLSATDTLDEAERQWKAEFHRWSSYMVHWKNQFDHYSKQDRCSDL
How it was run: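 Neuroblastoma line SH-SY5Y supplied the enzyme; cells were preincubated with compound for 30 min at 37 C and 5% CO2. Acetylthiocholine with DTNB was then added for 90 min at 37 C, and thiocholine was measured by colour.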

[14] = target: Acetylcholinesterase (Homo sapiens) (UniProt P22303); experiment: Acetylcholinesterase (AChE) small molecule antagonists: enzyme-based qHTS assay (AID 1347397; calls by dose curve; note: nearly all actives have a fitted effect of over 55% in size); details: Potency: AChE enzyme activity inhibition; outcome: AChE enzyme activity inhibition
How it was run: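 Enzyme inhibition was scored from DTNB-detected thiocholine formed by recombinant human AChE acting on acetylthiocholine. The 30 min compound preincubation and 10 min substrate reaction were both run at room temperature, with DMSO as vehicle control.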

[15] = target: Acetylcholinesterase (Homo sapiens) (UniProt P22303); experiment: Acetylcholinesterase (AChE) small molecule antagonists: fluorescence cell-based qHTS assay (AID 1347398; calls by dose curve; note: nearly all actives have a fitted effect of over 50% in size); details: Potency: AChE activity; outcome: AChE activity
How it was run: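 Endogenous acetylcholinesterase of SH-SY5Y neuroblastoma cells is measured in situ. After overnight attachment and 30 min compound exposure, cells receive acetylthiocholine and Thiolite Green; fluorescence is read after 40 min at room temperature.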

[16] = target: Acetylcholinesterase (Homo sapiens) (UniProt P22303); experiment: Acetylcholinesterase (AChE) small molecule antagonists: enzyme-based qHTS assay with human liver microsomes (AID 1347399; calls by dose curve; note: nearly all actives have a fitted effect of over 60% in size); details: Potency: qHTS inhibition; outcome: qHTS inhibition
How it was run: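 Recombinant human AChE (50 mU/mL in the enzyme mix) and human liver microsomes (0.25 mg/mL final) were preincubated with compound and NADPH (0.25 mg/mL final) for 30 min at 37 C. Acetylthiocholine/DTNB was then added; thiocholine was read colorimetrically after 10 min at room temperature.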
% is set by controls: 0 for no effect and ±100 for the full control effect.

CC12NC(Cc3ccccc31)c1ccccc12 (stereo unspecified)
inactive: Potency [1] | Potency [2] | Potency [3] | Potency [4] | Potency [5] | Potency [6]

C[N+]1(C)CCN(c2ccccc2)CC1
inactive: Potency [1] | Potency [2] | Potency [3] | Potency [4] | Potency [5] | Potency [6]

CC(N)C(=O)OC(C)(C)Cc1ccc(Cl)cc1 (stereo unspecified)
inactive: Potency [1] | Potency [2] | Potency [3] | Potency [4] | Potency [5] | Potency [6] | Potency [7] | Potency [8] | Potency [9] | Potency [10] | Potency [11] | activity change, positive = activation ([12]; at 92.4 µM (top of the series) unless noted) 8.82% [at 42.5 µM] | Potency [13] | Potency [14] | Potency [15] | Potency [16]

CC(C)Oc1cccnc1N(C)C1CCN(Cc2ccccc2)CC1
inactive: Potency [1] | Potency [2] | Potency [3] | Potency [4] | Potency [5] | Potency [6]

COc1ccc2[nH]c3c(c2c1)CCNC3
inactive: Potency [1] | Potency [2] | Potency [3] | Potency [4] | Potency [5] | Potency [6]

NC(C(=O)O)c1cc(=O)[nH]o1 (stereo unspecified)
inactive: Potency [1] | Potency [2] | Potency [3] | Potency [4] | Potency [5] | Potency [6]

O=[N+]([O-])c1ccc2nc(N3CCNCC3)ccc2c1
inactive: Potency [1] | Potency [2] | Potency [3] | Potency [4] | Potency [5] | Potency [6]

N[C@@]1(C(=O)O)CC[C@@H](C(=O)O)C1
inactive: Potency [1] | Potency [2] | Potency [3] | Potency [4] | Potency [5] | Potency [6]

CC1OC1P(=O)(O)O (stereo unspecified)
inactive: Potency [1] | Potency [2] | Potency [3] | Potency [4] | Potency [5] | Potency [6]

CCn1cc(C(=O)O)c(=O)c2ccc(C)nc21
inactive: Potency [1] | Potency [2] | Potency [3] | Potency [4] | Potency [5] | Potency [6] | Potency [7] | Potency [8] | Potency [9] | Potency [10] | Potency [11] | activity change, positive = activation ([12]; at 42.5 µM (top of the series)) 4.67% | activity change, positive = activation ([12]; at 92.4 µM (top of the series)) 4.5% and 0.305% | Potency [14] | Potency [15]

NCCc1ccc(S(=O)(=O)F)cc1
inactive: Potency [1] | Potency [2] | Potency [3] | Potency [4] | Potency [5] | Potency [6]

O=C(Cc1ccc(Cl)c(Cl)c1)N1CCCCC1CN1CCCC1 (stereo unspecified)
inactive: Potency [1] | Potency [2] | Potency [3] | Potency [4] | Potency [5] | Potency [6]
